An excerpt weighted towards active compounds, which were near 5.2% of everything screened.
VDR inhibitor: Inhibitors of the vitamin D receptor (VDR): qHTS; Vitamin D3 receptor (Homo sapiens), P11473; VDR-SRC2-3 peptide fluorescence polarization, 2 h; Potency, µM, for the others: max response, negative = inhibition, most hits filed as inhibitors; hit rate 0.93% among 400,000
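VDR–SRC2-3 interaction, FP format. Cmpds 23 nl via pintool, brief spin, 2 h ambient incubation.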
mIDH1 inhibitor: qHTS for Inhibitors of mutant isocitrate dehydrogenase 1 (IDH1): qHTS; IDH1-R132H enzyme, NADPH consumption, diaphorase/resazurin fluorescence; Potency, µM (highest dose often 76.6 µM), inactives show at the highest dose activity change, negative = inhibition, usual class: inhibitors; hit rate 0.093% among 390,000; AID 602179, 2012; further: nearly all actives have a fitted effect of over 65% in size
Target sequence (O75874 whole entry R132H, stated change not applied): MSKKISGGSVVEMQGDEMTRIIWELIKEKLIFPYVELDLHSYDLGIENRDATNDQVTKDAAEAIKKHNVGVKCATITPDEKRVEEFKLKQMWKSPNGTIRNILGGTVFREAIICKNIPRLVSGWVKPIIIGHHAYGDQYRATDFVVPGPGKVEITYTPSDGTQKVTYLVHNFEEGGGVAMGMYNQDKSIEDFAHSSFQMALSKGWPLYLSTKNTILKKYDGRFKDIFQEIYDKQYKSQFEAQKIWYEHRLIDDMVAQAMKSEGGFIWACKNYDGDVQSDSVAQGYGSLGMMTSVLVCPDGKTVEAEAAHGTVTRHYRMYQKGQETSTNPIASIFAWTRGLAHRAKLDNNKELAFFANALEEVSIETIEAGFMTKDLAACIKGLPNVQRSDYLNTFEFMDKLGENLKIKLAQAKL
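IDH1-R132H (0.5 ug/mL) preincubated 30 min with compound, then NADPH (0.016 mM) and alpha-KG (2 mM) added; 80 min at RT, pH 7.5. Remaining NADPH coupled via diaphorase/resazurin to fluorescence (540/590 nm); concentration-response curves normalized to no-enzyme control.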
TrxR1 inh: qHTS Assay for Inhibitors of Mammalian Selenoprotein Thioredoxin Reductase 1 (TrxR1): qHTS | Potency, µM (highest dose often 114 µM), for inactives: at the highest dose activity change, negative = inhibition, actives largely listed as inhibitors | recombinant rTrxR1, NADPH fluorescence consumption, selenite substrate | Thioredoxin reductase 1, cytoplasmic (Rattus norvegicus), O89049 | hit rate 1% among 390,000; further: nearly all actives have a fitted effect of over 65% in size
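Rat TrxR1 (90 nM in the dispensed reagent) was pre-reduced with 400 uM NADPH for 5 min at room temperature, then incubated with compound for 15 min. After 400 uM selenite was added, NADPH fluorescence (Ex 340/Em 450 nm) was followed for 8 min.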
PLK1 PBD block: qHTS for Inhibitors of PLK1-PDB (polo-like kinase 1 - polo-box domain): Primary Screen | hit rate 2.8% among 360,000 | Potency, µM, without a hit: max response, negative = inhibition, hits mostly inhibitors | Plk1 PBD binding of FITC phosphopeptide, fluorescence polarization | Serine/threonine-protein kinase PLK1 (Homo sapiens), P53350; further: series mostly up to about 57 µM; nearly all actives have a fitted effect of over 65% in size
TrxR1 substrate: qHTS Assay for Substrates of Mammalian Selenoprotein Thioredoxin Reductase 1 (TrxR1): qHTS; purified TrxR1 substrate turnover, NADPH consumption readout; Potency, µM (doses to about 114 µM), without a hit: at the highest dose activity change, negative = substrate turnover; hit rate 0.01% among 390,000; further: nearly all actives have a fitted effect of over 50% in size
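Rat TrxR1, dispensed at 90 nM, was prereduced with 400 uM NADPH (final) for 5 min at ~22 deg C, then incubated with compound 15 min before 400 uM selenite. A first-read NADPH fluorescence drop versus no-compound background flagged substrates.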
Sfp PPTase inh: qHTS Assay for Inhibitors of Bacillus subtilis Sfp phosphopantetheinyl transferase (PPTase). hit rate 3.5% among 310,000. 4'-phosphopantetheinyl transferase ffp (Bacillus subtilis), Q9F4F7. Biochemical Sfp PPTase activity, qHTS. Potency, µM, for the others: largest response in the series, negative = inhibition, actives largely listed as inhibitors;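 further: the enzyme is Sfp with the accession as filed and its product quenches rhodamine fluorescence; 0% = enzyme reaction without inhibitor and -100% = no enzyme wells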
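Buffer: 50 mM Hepes-Na pH 7.6, 10 mM MgCl2, 0.01% Nonidet P-40, 0.01% BSA. Enzyme 15 nM, pre-exposed to compound 15 min; substrates then added and fluorescence change tracked over 30 min.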
* hit, by the source's call; ? = inconclusive; . = not tested or not shown; ! = not confirmed by another sample; [ ] = dose if it differs, or a comment. The call rests on the fitted dose curve; in most records, active means well fitted curve in the direction sought with a large enough effect; inconclusive means small, poorly fitted or top-dose-only effect, or another doubt; inactive means no such curve, though single readings can be large; an effect the other way counts as inactive or inconclusive. Unless noted, on the % scale 0 is the no-effect control and ±100 the full control effect; potency means the concentration at half of the fitted maximal effect.

SMILES	VDR inhibitor	mIDH1 inhibitor	TrxR1 inh	PLK1 PBD block	TrxR1 substrate	Sfp PPTase inh
COc1ccccc1-c1ccc2ncnc(N(C)Cc3ccco3)c2c1	45µM*	.	.	.	.	?
S=c1[nH]nc(C2CCCCC2)n1/N=C/c1ccncc1	-16%	-3%	0%[57.1 µM]	-23%	3%[57.1 µM]	40µM*
Cc1ccc(NC(=O)/C(C#N)=C(\N)C(Cl)(Cl)Cl)nc1	?	-8%	-3%[57.1 µM]	24µM*	7%[57.1 µM]	-9%
COC(=O)c1ccc(C(C2C(=O)CC(C)(C)CC2=O)C2C(=O)CC(C)(C)CC2=O)cc1	?	2%	-46%	-9%	-2%[57.1 µM]	5%
Cc1ccc(-n2ncc3c(N(C)Cc4ccccc4)ncnc32)cc1	7%	17%	18%[57.1 µM]	.	2%[57.1 µM]	.
CCOc1ccccc1-c1c2cc(O)c(=O)cc-2oc2cc(O)c(O)cc12	?	13µM*	?	-10%	-18%	32µM*
O=C(/C=C/c1cccc([N+](=O)[O-])c1)Nc1ccc(NC(=O)c2cccs2)cc1	-2%	-1%	5%	-19%	-6%	4%
Cn1c(SCC(=O)c2ccc3c(c2)Cc2ccccc2-3)nnc1-c1ccccc1	-17%	-5%	16%[57.1 µM]	-30%	-10%	79µM*
COc1ccccc1CCNC(=O)C(=O)NCC(c1cccs1)S(=O)(=O)c1ccccc1 (stereo not drawn)	1%	-4%	41%[57.1 µM]	.	9%[57.1 µM]	.
Cc1cccc(N2CCN(C(=O)c3cnn(-c4ccc(F)cc4F)c3C3CCN(C(=O)OC(C)(C)C)CC3)CC2)c1C	13%	0%	3%	.	-8%	.
COc1cccc(NC(=O)CCc2nnc3ccc(N4CCN(c5cccc(OC)c5)CC4)nn23)c1	?	0%	20%[57.1 µM]	6µM*	1%[57.1 µM]	2%
CS/C(=N\S(=O)(=O)c1ccccc1)c1ccccc1	5%	0%	6%	6%	0%	-16%
CCN1CCN(CCNC(=O)c2ccc(/C=C3/Sc4ccccc4N(Cc4ccccc4C)C3=O)cc2)CC1	0%	0%	29%	-9%	1%	40µM*
Cc1ccc(C(=O)NNC(=O)/C=C\C(=O)O)cc1	7%	14%	7%	-3%	2%	?
COC(=O)C1=C(C)N=c2s/c(=C/c3cccs3)c(=O)n2C1c1ccc(F)cc1 (stereo not drawn)	-9%	8%	16%	-6%	-2%	-5%
CC(=O)NCc1ccc(S(=O)(=O)N2CCN(S(=O)(=O)c3ccc4ccccc4c3)CC2)cc1	-3%	-11%	5%	2%	-4%	.
CCOC(=O)c1nnc2c(Br)c(-c3ccccc3)nn2c1C	?	-2%	10%	30µM*	-7%	-9%
CSc1ncc(Cl)c(C(=O)Nc2ccccc2C)n1	-8%	-5%	8%[57.1 µM]	3%	10%[57.1 µM]	14%
COC(=O)c1ccn(CSc2c(F)c(F)cc(F)c2F)n1	0%	5%	16%	3%	5%	.
CCOc1ccc(N(CC(=O)NC2CCCCC2)S(=O)(=O)c2c(C)noc2C)cc1	?	6%	20%	30µM*	2%	11%
Cc1nc(NC2CCCCC2)c2nc(-c3ccccc3)n(C(C)CN(C)C)c2n1 (stereo not drawn)	.	.	.	.	.	6%
Cc1ccccc1CN(C)CC(=O)Nc1cccc(S(=O)(=O)N(C)c2ccccc2)c1	-26%	-2%	21%[57.1 µM]	27µM*	-15%	12%
CC(=O)NC(CCS(C)(=O)=O)C(=O)Nc1nccs1 (stereo not drawn)	-18%	-2%	8%[57.1 µM]	27µM*	-9%[57.1 µM]	-2%
Cn1cc(CN(Cc2ccccn2)C[C@@H]2CCC(=O)N2)c(-c2ccccc2F)n1	22%	5%	-13%	-11%	6%	79µM*
N#CC1=C(N)CCC1	.	.	8%	.	-2%	.
SMILES	VDR inhibitor	mIDH1 inhibitor	TrxR1 inh	PLK1 PBD block	TrxR1 substrate	Sfp PPTase inh
Cc1ccc(CNC(=O)CSc2c3c(nc4cc(Cl)ccc24)CCCC3)o1	?	10%	14µM*	?	-4%	18µM*
Cc1ccc(-n2cc(CNCCc3ncc(C)[nH]3)c(-c3ccc(F)cc3)n2)cc1	-1%	9%	5%	-6%	0%	56µM*
COc1cccc(CN2CCN(Cc3cc(OC)c(OC)cc3[N+](=O)[O-])CC2)c1	-7%	12%	-20%	-11%	7%	56µM*
CCC(Sc1ccc(C(=O)O)cc1)C(=O)O (stereo not drawn)	12%	-12%	22%	-21%	-3%[57.1 µM]	23%
CCOC(=O)C(=CNc1ccc(-c2ccco2)c(Cl)c1)C(=O)OCC	-27%	-9%	-32%	-18%	5%	28µM*
COC(=O)c1ccc(/C=C/c2ccc3cccc(OC)c3n2)cc1	-1%	14%	7%	-13%	81%	45µM*
COc1ccc(-c2nc3c(C)cc(Br)cn3c2Cc2ccc(C)cc2)cc1OC	.	.	.	3%	.	.
CCCCCn1c(=O)[nH]c2cc(C(=O)N3CCN(c4ccc(OC)cc4)CC3)ccc2c1=O	7%	-3%	-6%	.	-7%	.
NC(=O)c1sc(=S)n2c1[nH]c(=O)c1sccc12	0%	3%	-7%	-17%	-13%	40µM*
CC(C)(C)c1cc(C(=S)N2CCCC2)cc(C(C)(C)C)c1O	?	-3%	14%	30µM*	-6%	40µM*
COC(=O)c1c(NC(=O)c2ccoc2C)sc2c1CCC2	-6%	1%	-17%	-13%	31%	?
COc1cc(NC(=S)N2CCCCC2C)cc(OC)c1OC (stereo not drawn)	16%	-7%	-16%	-28%	-2%	45µM*
COCCCNCCOCCOc1ccccc1-c1ccccc1	-6%	7%	-14%	-9%	-7%	?
O=C(CSc1nccn1Cc1ccco1)Nc1ccc(OC(F)(F)F)cc1	13%	-5%	20%[57.1 µM]	.	-2%[57.1 µM]	.
CCCOc1ccc(CCC(=O)N/N=C/c2ccco2)cc1	-20%	13%	15%[57.1 µM]	-1%	3%[57.1 µM]	-7%

Compound activity (PubChem)
